# Reference: PubChem BioAssay AID1460 (National Center for Advancing Translational Sciences (NCATS), 2008)
# Hit rate of the full screen: of about 270,000 compounds, about 5,800 (2.1%) were called active. Entries that show only a call come without a potency. Another 16% or so got no clear call; they are omitted. The call rests on the fitted dose curve; in most records, active means well fitted inhibition curve with a large enough effect; inconclusive means small, poorly fitted or top-dose-only effect; inactive means flat fitted curve, though single readings scatter. The sample as a whole holds a higher share of actives than the screen did.
# Biological target: Microtubule-associated protein tau (Homo sapiens) (UniProt P10636)
# Sequence (P10636 561-689 P618L limits assumed): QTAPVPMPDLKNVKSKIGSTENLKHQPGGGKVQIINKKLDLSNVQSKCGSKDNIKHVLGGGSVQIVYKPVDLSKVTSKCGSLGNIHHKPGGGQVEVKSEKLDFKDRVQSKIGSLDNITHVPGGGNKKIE
# Experiment: qHTS for Inhibitors of Tau Fibril Formation, Thioflavin T Binding; further: nearly all actives have a fitted effect of over 55% in size
# Details: recombinant tau K18 P301L (four-repeat tau fragment), heparin-induced fibrillization, ThT fluorescence; series mostly up to 57.4 µM
# In short: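 K18 P301L tau (15 uM + 0.24 uM Alexa 594-tagged), heparin 20 uM, NaOAc pH 7, 6 h 37 C; ThT 30 uM, 1 h RT, ex 450/em 510 nm.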
# Potency means the concentration at half of the fitted maximal effect.
row,SMILES,Potency
1,Cn1c(=O)n(Cc2c(F)cccc2Cl)c(=O)c2c1nc1n2CCN1c1ccc(F)cc1,inactive
2,Cc1cc2nn(-c3ccc(Cl)cc3)nc2cc1NC(=O)C(C)C,inactive
3,CN(C(=O)CSc1nnc(NC(=O)Nc2ccccc2)s1)c1ccccc1,inactive
4,Cc1nnc(SCc2cc(=O)c3cc(F)ccc3[nH]2)n1C,inactive
5,O=C(CCSCc1cccc(F)c1)NCc1ccccc1,inactive
6,CC(=O)c1ccc(NC(=O)CSc2c(C(C)C)cnc3c2c(=O)n(C)c(=O)n3C)cc1,inactive
7,COc1cc(CNC(=O)c2cc3n(n2)CCCN(Cc2cccc(F)c2)C3=O)cc(OC)c1OC,inactive
8,Cn1cc(/C=C/c2nc3ccccc3c(=O)n2-c2cccc([N+](=O)[O-])c2)c2ccccc21,inactive
9,CCOC(=O)Cc1csc(NC(=O)Nc2ccccc2)n1,inactive
10,CCN(CC)S(=O)(=O)c1ccc2c(c1)nc(CN(C)C(=O)Nc1ccc(Cl)cc1)n2C,inactive
11,Brc1ccc(CSc2ccc(-c3ccco3)nn2)cc1,inactive
12,Cc1c(/C=N\NC(=O)c2cc3ccccc3o2)c2ccccc2n1C,3.55 µM (active)
13,CC(=O)Oc1cccc(N2C(=O)CC(Nc3ccc(N4CCOCC4)cc3)C2=O)c1 (stereo not drawn),15.8 µM (active)
14,CC(C)CC(=O)NCC(c1ccc2c(c1)OCO2)N1CCN(c2ccc(F)cc2)CC1 (stereo not drawn),inactive
15,COC(=O)c1cc2occc2n1Cc1nc(-c2ccc(C)cc2)oc1C,inactive
16,CC(CC(=O)O)C(=O)c1ccc(Cl)c([N+](=O)[O-])c1 (stereo not drawn),inactive
17,Cc1noc(/C=C/N(C)C)c1S(=O)(=O)N1CCCC(C(=O)NCc2ccco2)C1 (stereo not drawn),28.2 µM (active)
18,Cc1ccccc1CN1CCC(CNC(=O)c2cc3ccc4cccnc4c3[nH]2)CC1,inactive
19,CCCCNC(=O)CSc1nc2cc3c(cc2c(=O)n1CCCCCC(=O)NCc1ccc2c(c1)OCO2)OCO3,inactive
20,COc1ccc(Cl)cc1C(=O)Nc1ccc(N(C)C(C)=O)cc1,inactive
21,COc1ccccc1N1CCN(c2ccc(=O)n(CC(=O)NCc3ccc(OC(C)C)cc3)n2)CC1,inactive

row,SMILES,Potency
1,CCN1CCN(c2cc(C)c3cc(NC(=O)c4cc(Cl)ccc4OC)ccc3n2)CC1,14.1 µM (active)
2,CCOC(=O)c1cnc2c(C)cc(C)cc2c1Nc1ccc(N2CCOCC2)cc1,11.2 µM (active)
3,CC(C)OCCCn1c(SCC(=O)c2ccccc2)nc2c(sc3ccccc32)c1=O,inactive
4,CCCCc1nn2c(=O)cc(COC(=O)c3ccc(NC(=O)c4ccccc4C)cc3)nc2s1,inactive
5,c1ccc(-n2nnnc2N2CCOCC2)cc1,inactive
6,COc1ccccc1OCCNC(=O)c1cc([N+](=O)[O-])cc([N+](=O)[O-])c1,inactive
7,Cc1ccc(-n2[nH]c(C)c(/C=N/N3C(=O)c4cccc5cccc(c45)C3=O)c2=O)cc1,22.4 µM (active)
8,CC1Cc2cc(S(=O)(=O)CCC(=O)NCc3ccc(Cl)cc3)ccc2N1C(=O)C1CC1 (stereo not drawn),inactive
9,CCCN(C(=O)Cn1ncc2c([nH]c3ccc(C)cc32)c1=O)c1ccccc1C,inactive
10,O=C(CCc1nc(CN2CCN(S(=O)(=O)c3ccc(Cl)cc3)CC2)no1)N1CCCCC1,inactive
11,N#CCC(=O)N/N=C/c1ccc(SCC(=O)Nc2ccccc2)o1,25.1 µM (active)
12,COc1ccc(/C=C/C(=O)c2cc(Br)ccc(=O)c2O)cc1,4.47 µM (active)
13,COc1ccc(Cn2ccn(CC(=O)Nc3cc(C)ccc3C)c(=O)c2=O)cc1,inactive
14,Cc1[nH]n(-c2ccc(Cl)cc2)c(=O)c1/C=N/n1c(C)nc2ccccc2c1=O,inactive
15,COc1ccc(N2CCN(S(=O)(=O)c3ccc(-c4coc(C)n4)cc3)CC2)cc1,inactive
16,O=C(Nc1cccc(Cl)c1)c1csnn1,inactive
17,Cc1ccc(Cl)cc1NC(=O)c1ccccn1,inactive
18,O=C(Nc1ccccc1Cl)c1ccc2nsnc2c1,inactive
19,O=C(CSc1nc(=O)[nH]c2c1CCCC2)Nc1cc(C(F)(F)F)ccc1Cl,inactive
20,CCc1ccc(S(=O)(=O)c2nnn3c2nc(N2CCN(CC)CC2)c2sccc23)cc1,inactive
21,COc1ccccc1-c1nnc(SCC(N)=O)o1,inactive

row,SMILES,Potency
1,O=C(Nc1cccc2ncccc12)c1ccc(-c2ccc(Cl)cc2Cl)o1,inactive
2,CCC(CC)C(=O)N1CCc2cc(OC)c(OC)cc2C1COc1ccc(F)cc1 (stereo not drawn),inactive
3,COc1cccc(NC(=O)N(Cc2cn(C)c3ccccc23)C2CCCCCC2)c1,inactive
4,CCN(CC)c1ccc2oc(=O)c(C)nc2c1,7.94 µM (active)
5,CC(CCO)Nc1nc2c([nH]1)c(=O)n(C)c(=O)n2C (stereo not drawn),inactive
6,COc1ccccc1OCCNc1cc(N2CCOCC2)ccc1[N+](=O)[O-],14.1 µM (active)
7,Cc1ccc(NC(=O)C(=O)NCC(c2cccnc2)N2CCOCC2)cc1 (stereo not drawn),inactive
8,Cn1sc(=O)c2cc(S(=O)(=O)NC3CC3)ccc21,12.6 µM (active)
9,COc1ccc(-c2nnc(SCC(=O)Nc3ccccc3C)o2)cc1OC,inactive
10,CCOc1ccc(NC(=O)C2CCN(S(=O)(=O)c3cc(-c4noc(C)n4)ccc3C)CC2)cc1,inactive
11,C/C(=N\Nc1cccc(C(=O)O)c1)c1ccc2c(c1)Nc1ccccc1S2,5.01 µM (active)
12,Cc1ccccc1-n1c(C)cc(/C=C2\NC(=O)NC2=O)c1C,inactive
13,COc1ccc(-c2ccc(=O)n(CC(=O)Nc3ccc(Br)cc3F)n2)cc1,inactive
14,CCc1ccc(CNCc2c(C(=O)O)n(Cc3ccc(F)cc3Cl)c3cc(OC)ccc23)cc1,inactive
15,CCN(CC)c1ccc2c(Nc3ccccc3)c(C=O)c(=O)oc2c1,inactive
16,CC1=C/C(=N\S(=O)(=O)c2ccccc2)C(C(C)C)=CC1=O,inactive
17,NS(=O)(=O)c1ccc(NC(=S)NC(=O)c2cccc(Br)c2)cc1,inactive
18,COc1ccc(OC)c(-c2noc(N3CCN(c4cc(Cl)ccc4C)CC3)n2)c1,inactive
19,C(=N\Nc1ccc2ccccc2n1)/c1ccc2c(c1)OCO2,10 µM (active)
20,CCN(CC)C(=O)CSc1nc2cc3c(cc2c(=O)n1CCCC(=O)NCc1ccc2c(c1)OCO2)OCO3,inactive
21,CCOC(=O)c1csc(NC(=O)Nc2cccc(OC)c2)n1,inactive
